Reference: PubChem BioAssay (NCI)
“And” between values parts separate entries of the source, which are not always exact repeats. Identical values can stand only once. This is part of a sample that, as a whole, favours compounds with a hit. Of some 79,000 tested, about 15% had one in any assay. The source made the active and inactive calls. Cut-off read from the data, not from the text of the source: active = growth inhibition above about 70%; inactive = the rest.

Key:
[1] = NCI Yeast Anticancer Drug Screen. Data for the rad52 strain (AID 147);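 note: 0% = growth of vehicle-treated control cultures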; settings: S. cerevisiae rad52 mutant growth inhibition, active compounds read high
How it was run: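 Yeast strain carrying a DNA damage repair alteration was exposed to test compounds. Growth inhibition was measured relative to vehicle-treated controls.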

[2] = NCI Yeast Anticancer Drug Screen. Data for the wt1 strain (AID 149);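 note: 0% = growth of vehicle-treated wt1 cultures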; settings: S. cerevisiae wt1 strain (SPY 50644) growth inhibition, active compounds read high
How it was run: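 wt1 yeast, compound-treated; % growth inhibition vs vehicle control.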

[3] = NCI Yeast Anticancer Drug Screen. Data for the rad50EPP+ strain (AID 151);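 note: 0% = growth of vehicle-treated control cultures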; settings: S. cerevisiae rad50 mutant strain, active compounds read high
How it was run: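 Yeast strain carrying rad50 alteration (rad50EPP+) exposed to compounds; growth inhibition measured relative to vehicle-treated controls.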

[4] = NCI Yeast Anticancer Drug Screen. Data for the rad50 strain (AID 155);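 note: 0% = growth of vehicle-only cultures of the same strain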; settings: S. cerevisiae rad50 strain growth inhibition, active compounds read high
How it was run: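 Genetically altered yeast (DNA repair pathway); compound treatment; growth inhibition vs vehicle ctrl.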

[5] = NCI Yeast Anticancer Drug Screen. Data for the mec2-1 strain (AID 157); settings: S. cerevisiae mec2-1 strain, active compounds read high
How it was run: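 mec2-1 yeast strain, carrying an alteration in DNA damage repair or cell cycle control, was exposed to compounds; growth inhibition was measured relative to vehicle-treated controls.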

[6] = NCI Yeast Anticancer Drug Screen. Data for the rad14 strain (AID 159);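 note: 0% = growth of vehicle-treated control cultures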; settings: S. cerevisiae rad14 strain growth inhibition, active compounds read high
How it was run: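 Test compounds were applied to a repair-deficient yeast strain. Its growth was then compared with that of cultures given vehicle alone, and inhibition was expressed relative to those controls.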

[7] = NCI Yeast Anticancer Drug Screen. Data for the sgs1 mgt1 strain (AID 161);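 note: 0% = growth of cultures given vehicle only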; settings: S. cerevisiae sgs1 mgt1 strain, active compounds read high
How it was run: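 Yeast cells carrying a defined DNA-repair defect were exposed to test compounds. Growth inhibition was measured relative to vehicle-treated controls.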

[8] = NCI Yeast Anticancer Drug Screen. Data for the CLN2oe strain (AID 163);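 note: 0% = growth of vehicle-only control cultures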; settings: S. cerevisiae CLN2oe strain, active compounds read high
How it was run: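 Yeast cells carrying a defined cell-cycle control alteration were exposed to test compounds. Growth inhibition was scored against vehicle-treated control cultures.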

[9] = NCI Yeast Anticancer Drug Screen. Data for the cln2 rad14 strain (AID 165);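 note: 0% = growth equal to vehicle treated cultures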; settings: S. cerevisiae cln2 rad14 strain, active compounds read high
How it was run: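 Yeast carrying cln2 and rad14 alterations (cell cycle control and DNA damage repair) were exposed to compounds. Growth inhibition was measured against vehicle-treated controls.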

[10] = NCI Yeast Anticancer Drug Screen. Data for the bub3 strain (AID 167); settings: S. cerevisiae bub3 mutant strain, active compounds read high
How it was run: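 Yeast carrying a defined mutation is treated with each compound, and growth is compared with that of vehicle-exposed cells to give inhibition.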

[11] = NCI Yeast Anticancer Drug Screen. Data for the wt2 strain (AID 169);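 note: 0% = growth of vehicle-treated yeast cultures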; settings: S. cerevisiae wt2 strain growth inhibition, active compounds read high
How it was run: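 Yeast cells were exposed to test compounds, and growth inhibition was measured relative to vehicle-treated controls.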

[12] = NCI Yeast Anticancer Drug Screen. Data for the mlh1 strain (AID 171);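 note: 0% = growth of vehicle-treated control cultures of the same strain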; settings: S. cerevisiae mlh1 strain growth inhibition, active compounds read high
How it was run: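 Yeast carrying a defined genetic alteration in DNA damage repair or cell cycle control were exposed to test compounds. Growth inhibition was measured relative to vehicle-treated controls.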

[13] = NCI Yeast Anticancer Drug Screen. Data for the sgs1 strain (AID 173);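 note: 0% = growth of vehicle-only control cultures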; settings: S. cerevisiae sgs1 mutant, active compounds read high
How it was run: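 Yeast mutant strains carrying defined defects in DNA damage repair or cell cycle control were exposed to test compounds. Growth inhibition was scored against vehicle-treated controls.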

[14] = NCI Yeast Anticancer Drug Screen. Data for the mlh1 rad18 strain (AID 175); settings: S. cerevisiae mlh1 rad18 strain growth inhibition, active compounds read high
How it was run: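 Growth inhibition of the yeast strain was measured after compound exposure and expressed relative to vehicle-treated controls. The strain carries defined defects in DNA damage repair.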

[15] = NCI Yeast Anticancer Drug Screen. Data for the rad18 strain (AID 177); settings: S. cerevisiae rad18 mutant growth inhibition, active compounds read high
How it was run: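 Yeast carrying a defined DNA damage repair alteration were exposed to compounds. Growth inhibition was expressed relative to vehicle-treated controls.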

[16] = at 5.0 µM (retest, dose inferred, filed as 0.5)
[17] = at 50.0 µM (retest, dose inferred, filed as 5.0)

Measured: growth inhibition

CC1CN1C1=C(Cl)C(=O)C(N2CC2C)=C(Cl)C1=O (stereo unspecified)
inactive: [1]; at 1.2 µM 22% | [1]; at 3.7 µM 40% | [1]; at 11.0 µM 64% | [2]; at 1.2 µM 0% | [2]; at 3.7 µM -4% | [2]; at 11.0 µM 12% | [3]; at 1.2 µM 8% | [3]; at 3.7 µM 21% | [3]; at 11.0 µM 47% | [4]; at 1.2 µM 16% | [4]; at 3.7 µM 27% | [4]; [16] 19% | [4]; at 50.0 µM 46% | [5]; at 1.2 µM 2% | [5]; at 3.7 µM 1% | [5]; [16] 15% | [5]; at 11.0 µM 6% | [5]; at 50.0 µM 18.8% | [6]; at 1.2 µM 22% | [6]; at 3.7 µM 37% | [6]; at 11.0 µM 50% | [7]; [16] 39% | [7]; at 50.0 µM 69.3% | [8]; at 1.2 µM 0% | [8]; at 3.7 µM -8% | [8]; at 11.0 µM -7% | [8]; at 33.0 µM 27% | [8]; at 100.0 µM 54% | [9]; [16] -3% | [9]; at 50.0 µM 10.3% | [10]; at 1.2 µM 18% | [10]; at 3.7 µM 15% | [10]; [16] 23% | [10]; at 11.0 µM 29% | [10]; at 50.0 µM 45.4% | [11]; at 1.2 µM -6% | [11]; at 3.7 µM 3% | [11]; at 11.0 µM 43% | [12]; at 1.2 µM -1% | [12]; at 3.7 µM -1% | [12]; at 11.0 µM 24% | [12]; at 33.0 µM 64% | [13]; at 1.2 µM 22% | [13]; at 3.7 µM 37% | [14]; [16] 59% | [14]; at 50.0 µM 69.1%
active: [1]; at 33.0 µM 97% | [1]; at 100.0 µM 97% | [2]; at 33.0 µM 81% | [2]; at 100.0 µM 97% | [3]; at 33.0 µM 94% | [3]; at 100.0 µM 97% | [4]; at 11.0 µM 79% | [4]; at 33.0 µM 97% | [4]; [17] 95% | [4]; at 100.0 µM 98% | [5]; at 33.0 µM 92% | [5]; [17] 93% | [5]; at 100.0 µM 98% | [6]; at 33.0 µM 97% | [6]; at 100.0 µM 98% | [7]; [17] 96% | [9]; [17] 82% | [10]; at 33.0 µM 86% | [10]; [17] 93% | [10]; at 100.0 µM 95% | [11]; at 33.0 µM 96% | [11]; at 100.0 µM 98% | [12]; at 100.0 µM 97% | [13]; at 11.0 µM 78% | [13]; at 33.0 µM 97% | [13]; at 100.0 µM 97% | [14]; [17] 97% | [15]; at 1.2 µM 92% | [15]; at 3.7 µM 96% | [15]; at 11.0 µM 96% | [15]; at 33.0 µM 97% | [15]; at 100.0 µM 97%

N#CC(C#N)=Cc1ccc(C#N)cc1
active: [4]; [17] 90% | [14]; [17] 76%
inactive: [1]; at 1.2 µM 0% | [1]; at 3.7 µM -4% | [1]; at 11.0 µM -1% | [1]; at 33.0 µM 0% | [1]; at 100.0 µM 11% | [2]; at 1.2 µM -2% | [2]; at 3.7 µM -2% | [2]; at 11.0 µM -3% | [2]; at 33.0 µM -2% | [2]; at 100.0 µM 3% | [3]; at 1.2 µM -2% | [3]; at 3.7 µM -2% | [3]; at 11.0 µM 0% | [3]; at 33.0 µM 0% | [3]; at 100.0 µM 0% | [4]; at 1.2 µM 1% | [4]; at 3.7 µM -4% | [4]; [16] -109% | [4]; at 11.0 µM 2% | [4]; at 33.0 µM 10% | [4]; at 50.0 µM -6.65% and 24.1% | [4]; at 100.0 µM 9% | [5]; at 1.2 µM 3% | [5]; at 3.7 µM 0% | [5]; [16] -47% | [5]; at 11.0 µM 6% | [5]; at 33.0 µM 3% | [5]; [17] 15% | [5]; at 50.0 µM -8.25% and 5.55% | [5]; at 100.0 µM 7% | [6]; at 1.2 µM 1% | [6]; at 3.7 µM 1% | [6]; at 11.0 µM 2% | [6]; at 33.0 µM 6% | [6]; at 100.0 µM 16% | [7]; [16] -56% | [7]; [17] 62% | [7]; at 50.0 µM -16.8% and -0.4% | [8]; at 1.2 µM -4% | [8]; at 3.7 µM -2% | [8]; at 11.0 µM 1% | [8]; at 33.0 µM 0% | [8]; at 100.0 µM 11% | [9]; [16] -60% | [9]; [17] -7% | [9]; at 50.0 µM 50.4% and 4.05% | [10]; at 1.2 µM -4% | [10]; at 3.7 µM -8% | [10]; [16] -65% | [10]; at 11.0 µM -7% | [10]; at 33.0 µM -7% | [10]; [17] 51% | [10]; at 50.0 µM -0.75% and 31.1% | [10]; at 100.0 µM 7% | [11]; at 1.2 µM -1% | [11]; at 3.7 µM -1% | [11]; at 11.0 µM -1% | [11]; at 33.0 µM 1% | [11]; at 100.0 µM 5% | [12]; at 1.2 µM 8% | [12]; at 3.7 µM -4% | [12]; at 11.0 µM -1% | [12]; at 33.0 µM 1% | [12]; at 100.0 µM 2% | [13]; at 1.2 µM -1% | [13]; at 3.7 µM -2% | [13]; at 11.0 µM -2% | [13]; at 33.0 µM -2% | [13]; at 100.0 µM 14% | [14]; [16] -109% | [14]; at 50.0 µM -24.6% and 16.7% | [15]; at 1.2 µM -1% | [15]; at 3.7 µM -1% | [15]; at 11.0 µM -1% | [15]; at 33.0 µM 0% | [15]; at 100.0 µM 9%

C=CC[N+]12CN3CN(CN(C3)C1)C2
inactive: [1]; at 1.2 µM -8% | [1]; at 3.7 µM 5% | [1]; at 11.0 µM -11% | [1]; at 33.0 µM -5% | [1]; at 100.0 µM 29% | [2]; at 1.2 µM -10% | [2]; at 3.7 µM -28% | [2]; at 11.0 µM -21% | [2]; at 33.0 µM -23% | [2]; at 100.0 µM 41% | [3]; at 1.2 µM 7% | [3]; at 3.7 µM 2% | [3]; at 11.0 µM -31% | [3]; at 33.0 µM 16% | [3]; at 100.0 µM 68% | [4]; at 1.2 µM 8% | [4]; at 3.7 µM -1% | [4]; [16] 38% | [4]; at 11.0 µM -21% | [4]; at 33.0 µM -3% | [4]; [17] 65% | [4]; at 50.0 µM 29.8% | [4]; at 100.0 µM 32% | [5]; at 1.2 µM -12% | [5]; at 3.7 µM -24% | [5]; [16] 43% | [5]; at 11.0 µM -31% | [5]; at 33.0 µM 45% | [5]; at 50.0 µM 20.6%
active: [5]; [17] 70%
